Screening results deposited in PubChem BioAssay by several laboratories.
A selection: hits, their analogues and other compounds. The true share with any hit is near 22%.
CYP2C9 inhib = inhibitors of human CYP2C9; CYP2C9 Supersomes, luciferin-H conversion, luminescence; P11712; actives 20% (n = 96,000); AID 777; inhibition, % at 5 µM;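 active = blocking of liver enzyme CYP2C9 beyond about 50% at 5 µM, limit read from the data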
Target sequence (P11712 whole entry, looked up): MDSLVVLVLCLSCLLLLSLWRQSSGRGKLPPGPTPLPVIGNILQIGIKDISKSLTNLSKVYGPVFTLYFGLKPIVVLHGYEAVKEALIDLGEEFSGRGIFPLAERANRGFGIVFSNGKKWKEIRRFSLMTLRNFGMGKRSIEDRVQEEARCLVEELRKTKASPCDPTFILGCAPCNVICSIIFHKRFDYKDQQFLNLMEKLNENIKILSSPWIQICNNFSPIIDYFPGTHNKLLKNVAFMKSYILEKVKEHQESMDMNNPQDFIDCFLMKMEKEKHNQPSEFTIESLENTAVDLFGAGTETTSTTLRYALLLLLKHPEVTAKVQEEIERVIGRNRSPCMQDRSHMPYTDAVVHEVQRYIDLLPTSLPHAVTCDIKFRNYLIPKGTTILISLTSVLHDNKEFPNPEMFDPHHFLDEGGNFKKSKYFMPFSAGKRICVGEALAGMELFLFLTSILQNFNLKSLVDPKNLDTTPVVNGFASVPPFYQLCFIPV
CYP2C19 inhib = inhibitors of human CYP2C19; CYP2C19 Supersomes, luciferin-H EGE luminescence, 30 min; inhibition, % at 5 µM; actives 21% (n = 96,000); AID 778;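 active = CYP2C19 inhibition above a set limit at 5 µM in the primary screen, cut at about 50% in these data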;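 also: plate controls were negative control wells for no effect and 2.5 mM tranylcypromine positive control for full effect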
CYP2C19 activ = activators of human cytochrome P450 2C19 | recombinant CYP2C19, luciferin-H EGE luminescence; active compounds read high; 0 = fully inhibited enzyme, 1 = untreated enzyme | activation factor at 5 µM | 96,000 tested, under 10 active | AID 1025;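 active = activation factor of at least 2 at 5 µM in the primary screen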;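 also: 0 = wells with 2.5 mM tranylcypromine and 1 = vehicle-only wells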
Measles CPE = protection of cells from measles virus | actives 1.5% (n = 140,000) | AID 841 | Measles virus-infected cells, CPE protection, absorbance | protection (pct of control), % at 4 µM; in the data active = protection mostly above about 24%, no sharp cut-off; inactive = mostly below about 26%
CYP2C9 act = CYP2C9 (human) activation; recombinant CYP2C9, luciferin-H conversion, luminescence; active compounds read high; factor 1 = untreated enzyme, 0 = blocked; activation factor at 5 µM; actives 1.4% (n = 96,000); AID 1024;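 active = activation factor of 2 or more for CYP2C9 at a 5 µM dose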;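 also: 0 = sulfaphenazole-blocked wells and 1 = vehicle-only wells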
Numbers without * were called inactive.

c1cc2nnnn2nc1N1CCCCCC1 was read as Measles CPE 9.
`O=C(NC(=S)Nc1ccccc1N1CCOCC1)c1ccc([N+](=O)[O-])cc1` gave Measles CPE 4.
Screening CCOC(=O)Cn1nnnc1C(C(C)C)N(Cc1cc2c(C)cc(C)cc2[nH]c1=O)C1CCCC1 (configuration not stated) returned Measles CPE 13.
Cc1ccc(C(=O)OCc2ccc3c(c2)OCO3)cc1S(=O)(=O)N1CCCCC1 was read as CYP2C9 inhib 95*, CYP2C19 inhib 79*, CYP2C19 activ 0.2, Measles CPE 4 and CYP2C9 act 0.
COc1cc(NC(=O)C2CCCCC2)c(OC)cc1NC(=O)c1ccco1 was read as CYP2C9 inhib 47, CYP2C19 inhib 62*, CYP2C19 activ 0.4, Measles CPE 29 and CYP2C9 act 0.5.
For O=c1oc2ccccc2c2c1ncn2C1CCCCC1 the results were CYP2C9 inhib 16, CYP2C19 inhib 16, CYP2C19 activ 0.8, Measles CPE 38* and CYP2C9 act 0.8.
Cc1nonc1NC(=O)CSc1nnc(-c2ccoc2C)n1CC(C)C was read as CYP2C9 inhib 14, CYP2C19 inhib 76*, CYP2C19 activ 0.2, Measles CPE 20 and CYP2C9 act 0.9.
COC(=O)C1=C(C(=O)c2ccc(C)cc2)C(c2ccc(O)c(OC)c2)n2nnnc2N1 (configuration not stated) was read as CYP2C9 inhib 69*, CYP2C19 inhib 6, CYP2C19 activ 0.9, Measles CPE 7 and CYP2C9 act 0.3.
`COc1cccc(NC(=O)COC(=O)c2ccccc2F)c1` gave Measles CPE 16.
Screening COc1ccc2c(CC(=O)OCC(=O)Nc3cc(C)c(C)cc3[N+](=O)[O-])coc2c1 returned Measles CPE 2.
For Cc1ccc(C2=[N+]([O-])C3(CCCCC/C3=N\NC(N)=S)N(O)C2(C)C)o1 (configuration not stated) the results were CYP2C9 inhib 74*, CYP2C19 inhib 13, CYP2C19 activ 0.9, Measles CPE 4 and CYP2C9 act 0.3.
For COC(=O)c1cn(NC(=O)CC2CCCCC2)c(=O)c2ccccc12 the results were CYP2C9 inhib 16, CYP2C19 inhib 14, CYP2C19 activ 0.9, Measles CPE 21 and CYP2C9 act 0.8.
Screening CC12CC3CC(C)(C1)CC(C(=O)NC1=NCCS1)(C3)C2 returned CYP2C9 inhib -9, CYP2C19 inhib 58*, CYP2C19 activ 0.4, Measles CPE 5 and CYP2C9 act 1.1.
Screening O=C(CN(c1ccc(F)cc1)S(=O)(=O)c1ccc2c(c1)OCCO2)NCC1CCCO1 (configuration not stated) returned CYP2C9 inhib 20, CYP2C19 inhib 11, CYP2C19 activ 0.9, Measles CPE 3 and CYP2C9 act 0.8.
For Cc1cc(C)cc(-n2nnnc2-c2cn(C)nc2C(F)(F)F)c1 the results were CYP2C9 inhib 20, CYP2C19 inhib 75*, CYP2C19 activ 0.3, Measles CPE 6 and CYP2C9 act 0.8.
O=S(=O)(Nc1ccc2c3c(cccc13)CC2)c1ccc(F)cc1 was read as CYP2C9 inhib -10, CYP2C19 inhib 70*, CYP2C19 activ 0.3, Measles CPE 3 and CYP2C9 act 1.1.
Screening COc1ccc(S(=O)(=O)Nc2ccc(Oc3ncccn3)c(Cl)c2)cc1 returned CYP2C9 inhib 98*, CYP2C19 inhib 100*, CYP2C19 activ 0, Measles CPE 4 and CYP2C9 act 0.
For O=C(Cn1c(=O)oc2cc(S(=O)(=O)N3CCCCCC3)ccc21)NC1CCCCCCC1 the results were CYP2C9 inhib 26, CYP2C19 inhib 15, CYP2C19 activ 0.8, Measles CPE 25 and CYP2C9 act 0.7.
c1ccc2sc(SN3CCOCC3)nc2c1 was read as CYP2C9 inhib 18, CYP2C19 inhib 82*, CYP2C19 activ 0.2, Measles CPE 10 and CYP2C9 act 0.8.
COCC(C)NC(=O)C1CC(c2cccc(Br)c2)=NO1 (configuration not stated) was read as CYP2C9 inhib -110, CYP2C19 inhib 0, CYP2C19 activ 1, Measles CPE 7 and CYP2C9 act 2.1*.
For O=C(O)C1CCCN1C(=O)c1cccs1 (configuration not stated) the results were Measles CPE 16.
`COc1ccccc1C(=O)NC(=Nc1nc2ccccc2o1)NC(=O)c1ccccc1OC` gave CYP2C9 inhib 73*, CYP2C19 inhib 65*, CYP2C19 activ 0.3, Measles CPE 6 and CYP2C9 act 0.3.
For O=C1c2ccccc2C(=O)N1CCc1nc(-c2ccccn2)no1 the results were CYP2C9 inhib 8, CYP2C19 inhib 29, CYP2C19 activ 0.7, Measles CPE 2 and CYP2C9 act 0.9.
`CC[C@H](C)[C@H](NC(=O)[C@H](Cc1ccc(O)cc1)NC(=O)[C@@H](N)C(C)C)C(=O)N[C@@H](Cc1cnc[nH]1)C(=O)N1CCC[C@H]1C(=O)N[C@@H](Cc1ccccc1)C(=O)O` gave Measles CPE -1.
For O=C(CSc1nc2ccccc2c(=O)n1NC(=O)c1ccccc1)c1ccccc1 the results were CYP2C9 inhib 86*, CYP2C19 inhib 33, CYP2C19 activ 0.7, Measles CPE 14 and CYP2C9 act 0.1.
C=C(C)c1cccc(C(C)(C)NC(=O)N2CCOCC2)c1 was read as CYP2C9 inhib 17, CYP2C19 inhib 56*, CYP2C19 activ 0.4, Measles CPE 13 and CYP2C9 act 0.8.
Screening Cc1cc(Cl)ccc1NC(=O)CSc1nnc(-c2ccncc2)n1Cc1ccco1 returned CYP2C9 inhib 90*, CYP2C19 inhib 86*, CYP2C19 activ 0.1, Measles CPE 31 and CYP2C9 act 0.1.
`CCN(CC)C(=O)c1cnn(-c2ccccc2)c1NC(=O)c1cccs1` gave Measles CPE 15.
CCOC(=O)c1c(-c2ccccc2)csc1NC(=S)N(CC)CC was read as Measles CPE 29.
CCn1c(SCC(=O)Nc2ccccc2N2CCCCC2)nc2c1c(=O)n(C)c(=O)n2C was read as CYP2C9 inhib 79*, CYP2C19 inhib 39, CYP2C19 activ 0.6, Measles CPE 6 and CYP2C9 act 0.2.
`CCOC(=O)C1=C(C)NC(=O)C1CC(=O)Nc1ccccc1` (configuration not stated) gave Measles CPE 9.
COc1cc(C2C(C#N)=C(C)NC3=C2C(=O)CC(C)(C)C3)ccc1OCCO (configuration not stated) was read as CYP2C9 inhib 47, CYP2C19 inhib 14, CYP2C19 activ 0.9, Measles CPE 3 and CYP2C9 act 0.5.
For CCOC(=O)NC(=O)CN1C(=O)NC(C)(c2ccccc2)C1=O (configuration not stated) the results were CYP2C9 inhib 6, CYP2C19 inhib -5, CYP2C19 activ 1.1, Measles CPE 3 and CYP2C9 act 0.9.
